Data as given in PubChem BioAssay (NCI).
About 79,000 compounds went through this panel and 15% of them were active in at least one assay; those are over-represented in the sample as a whole. Rule as the data show it: active = growth inhibition above about 70%; inactive = the rest.

Experiments:
[1] = NCI Yeast Anticancer Drug Screen. Data for the rad50 strain (AID 155);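 also: 0% = growth of vehicle-only cultures of the same strain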; conditions: S. cerevisiae rad50 strain growth inhibition; at 50.0 µM; hits give high values
Summary of the method: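 Growth of the mutant yeast was measured after compound exposure and referenced to vehicle-treated cultures.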

[2] = NCI Yeast Anticancer Drug Screen. Data for the mec2-1 strain (AID 157); conditions: S. cerevisiae mec2-1 strain, at 50.0 µM, hits give high values
Summary of the method: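 Test agents were screened against the mec2-1 yeast strain, with defined DNA repair or cell cycle alteration. Growth was scored as inhibition against vehicle-only controls.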

[3] = NCI Yeast Anticancer Drug Screen. Data for the sgs1 mgt1 strain (AID 161);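 also: 0% = growth of cultures given vehicle only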; conditions: S. cerevisiae sgs1 mgt1 strain, at 50.0 µM, hits give high values
Summary of the method: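 Read-out: growth inhibition vs vehicle controls. Cells: mutant yeast strain deficient in DNA damage repair.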

[4] = NCI Yeast Anticancer Drug Screen. Data for the cln2 rad14 strain (AID 165);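 also: 0% = growth equal to vehicle treated cultures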; conditions: S. cerevisiae cln2 rad14 strain, at 50.0 µM, hits give high values
Summary of the method: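 Growth of compound-exposed yeast (cln2 rad14 genotype) measured and expressed as inhibition relative to vehicle.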

[5] = NCI Yeast Anticancer Drug Screen. Data for the bub3 strain (AID 167); conditions: S. cerevisiae bub3 mutant strain, at 50.0 µM, hits give high values
Summary of the method: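 Whole-cell yeast assay. The mutant strain was incubated with compounds, and growth inhibition was determined by comparison with vehicle-treated cells.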

[6] = NCI Yeast Anticancer Drug Screen. Data for the mlh1 rad18 strain (AID 175); conditions: S. cerevisiae mlh1 rad18 strain growth inhibition; at 50.0 µM; hits give high values
Summary of the method: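 In this whole-cell yeast screen, a strain with altered DNA damage repair is challenged with compound, and its growth is measured against matched vehicle-treated controls.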

Measured: growth inhibition

Cc1cc2nc3n(c2cc1C)C(=O)c1cc2ccccc2cc1-3
inactive: [1] -8.55% | [2] 0.6% | [3] 3.1% | [4] 7.7% | [5] -10.4% | [6] 2.7%

Cc1[nH]c(=O)[nH]c(=O)c1C(=O)N(CCO)Cc1ccccc1
inactive: [1] -39.5% | [2] -21.4% | [3] -24.9% | [4] 7.7% | [5] 11.7% | [6] -15.9%

CC(=O)NC1=C(Sc2ccc(Cl)cc2)C(=O)c2ccccc2C1=O
inactive: [1] 56.2% | [2] 15.8% | [3] 18.3% | [4] -56.4% | [5] 19.9% | [6] 33.2%

O=C(O)/C=C\C(=O)Nc1ccccc1
inactive: [1] 10.2% | [2] 15.8% | [3] -16.1% | [4] -53.5% | [5] -3.25% | [6] 11.5%

COC(=O)/C=C(\S/C=C(/c1ccccc1)N1CCn2c(C(=O)c3ccccc3)c(C(=O)OC)c(C(=O)OC)c21)C(=O)OC
inactive: [1] 27.4% | [2] 32.6% | [3] 43.8% | [4] 11.4% | [5] 54.1% | [6] 15.2%

COC(=O)c1nc2c(N)nc(-c3ccccc3)nc2nc1N
inactive: [1] 8.9% | [2] -7.4% | [3] 23.1% | [4] 11.3% | [5] -16.6% | [6] -1.95%

O=C(O)c1ncnn1-c1ccccc1
inactive: [1] 4.7% | [2] 18.9% | [3] 17.4% | [4] -5.95% | [5] 18.8% | [6] 1.55%

CCCCCCCCCCCCCCCC(=O)N=C(C(N)=O)C(N)=O
inactive: [1] 4.25% | [2] -35% | [3] -14.7% | [4] -54% | [5] -22.6% | [6] -19.9%

CCOC(=O)C1CC(C)c2[nH]c3ccccc3c21 (stereo not given)
inactive: [1] 2.2% | [2] 6.9% | [3] -5.15% | [4] -25% | [5] -12% | [6] -13%

Cc1ccc(S(=O)(=O)NNC(=O)Nc2cccc(C(F)(F)F)c2)cc1
inactive: [1] 24.4% | [2] -18% | [3] 18.1% | [4] -2.15% | [5] -0.3% | [6] 54.7%

O=C1O[C@H]2C3C4CCC(C4[C@@H]2I)[C@H]13 (stereo not given in full)
inactive: [1] -13.7% | [2] -13.8% | [3] -9.1% | [4] 19.9% | [5] 14.1% | [6] 16.6%

COC(=O)C(Cc1c[nH]c2ccccc12)NC(=O)C(Cc1cnc[nH]1)NC(=O)C1CCC(=O)N1C(=O)OCc1ccccc1 (stereo not given)
inactive: [1] -10.2% | [2] -3.55% | [3] -2% | [4] -2.35% | [5] -1.35% | [6] -5.1%

COc1cc([N+](=O)[O-])ccc1NC(=O)C(Br)C(Br)C(=O)O (stereo not given)
inactive: [1] -6.6% | [2] 5.15% | [3] -12.5% | [4] -28.1% | [5] -0.35% | [6] 16.4%

CCOc1cc(CC[N+](C)(C)C)c2c(ccc3ccc(OC)c(OC)c32)c1OC
inactive: [1] 18.1% | [2] -10.8% | [3] -5.4% | [4] 13.5% | [5] -15.8% | [6] -14.2%

O=[N+]([O-])c1cccc(CC(=S)N2CCOCC2)c1
inactive: [1] 14.4% | [2] -3.8% | [3] -8.9% | [4] -39.8% | [5] -2.3% | [6] 6.6%

NC(N)=Nc1nc2ccc(Cl)cc2[nH]1
inactive: [1] 29.2% | [2] 1% | [3] 22.8% | [4] -4.3% | [5] -11.9% | [6] 11%

CNC(=O)C(c1ccccc1)C(F)(F)F (stereo not given)
inactive: [1] 8.1% | [2] 3.9% | [3] -6.7% | [4] -12.4% | [5] 10.3% | [6] 4.3%

c1ccc(-c2cc(-c3cc(-c4ccccc4)n[nH]3)[nH]n2)cc1
inactive: [1] -9.95% | [2] -8.15% | [3] -21.4% | [4] -19.2% | [5] -16.6% | [6] -37.1%

O=C(O)/C=C\C(=O)Nc1ccc(N=Nc2ccccc2)cc1
inactive: [1] -34.6% | [2] -39.9% | [3] -7.95% | [4] -3.65% | [5] -18.8% | [6] -2.9%

CC(C)(C)c1ccc(/C=N/NC(=O)c2cccnc2)cc1
inactive: [1] 0.55% | [2] 8.45% | [3] 4.15% | [4] 14.3% | [5] 11.3% | [6] 9.45%
